According to PMC7862700, “An all-to-all approach to the identification of sequence-specific readers for epigenetic DNA modifications on cytosine”:

Key:
Assay in all cases: DAPPL (digital affinity profiling via proximity ligation, sequencing); 10 mM Tris-HCl pH 7.5, 50 mM NaCl, 1 mM DTT, 4% glycerol, room temperature, 30 min; GST-TFs on glutathione beads, 16-mer random dsDNA library, 0.1% formaldehyde crosslink after washing; high values mean tight binding
Details in all cases: protein: recombinant; tags: N-terminal GST; dsDNA, one strand shown
[1] = target: T1, FLI1 (Homo sapiens, UniProt Q01543 1-452)
T1 sequence: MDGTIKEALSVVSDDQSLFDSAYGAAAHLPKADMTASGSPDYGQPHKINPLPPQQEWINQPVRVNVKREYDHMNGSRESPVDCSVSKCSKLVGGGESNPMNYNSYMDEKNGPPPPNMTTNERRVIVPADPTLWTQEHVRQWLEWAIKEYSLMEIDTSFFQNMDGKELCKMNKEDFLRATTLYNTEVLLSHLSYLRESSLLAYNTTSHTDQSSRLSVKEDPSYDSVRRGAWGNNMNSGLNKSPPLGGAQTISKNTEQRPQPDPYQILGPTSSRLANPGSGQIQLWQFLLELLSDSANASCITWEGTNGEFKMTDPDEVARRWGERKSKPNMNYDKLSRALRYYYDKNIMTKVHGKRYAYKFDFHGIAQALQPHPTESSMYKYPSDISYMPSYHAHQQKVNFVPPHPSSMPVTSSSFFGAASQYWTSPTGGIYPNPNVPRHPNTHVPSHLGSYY
Summary of the method: (§1)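 The binding signal reported is, for every hexamer, its read frequency for a factor over its read frequency for the tag-only sample. Reads came from pools of yeast-expressed, GST-fused human transcription factors on glutathione beads, barcoded with DNA and mixed with that sample, which were incubated with 200 nmole of a random double-stranded 16-mer DNA library in Tris/NaCl/DTT/glycerol buffer at room temperature for 30 min. After washing, the pools were crosslinked with 0.1% formaldehyde, proximity-ligated with BsaI/T4 ligase for 1 h at 37 °C, PCR-amplified and sequenced on an Illumina NextSeq500.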

[2] = target: T2, ELK1 (Homo sapiens, UniProt P19419 1-428)
T2 sequence: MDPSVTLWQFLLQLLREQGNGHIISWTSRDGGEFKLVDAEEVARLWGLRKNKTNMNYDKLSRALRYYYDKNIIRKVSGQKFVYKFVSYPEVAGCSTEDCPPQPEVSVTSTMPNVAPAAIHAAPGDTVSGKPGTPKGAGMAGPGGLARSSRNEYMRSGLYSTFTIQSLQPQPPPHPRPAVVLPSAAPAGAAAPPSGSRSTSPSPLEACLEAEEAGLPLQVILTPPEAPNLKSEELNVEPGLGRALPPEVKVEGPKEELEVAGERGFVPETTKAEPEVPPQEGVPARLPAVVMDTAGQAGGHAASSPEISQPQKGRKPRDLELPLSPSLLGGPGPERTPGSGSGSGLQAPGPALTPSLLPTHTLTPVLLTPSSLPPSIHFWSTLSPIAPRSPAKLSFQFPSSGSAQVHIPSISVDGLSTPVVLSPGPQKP
Summary of the method: as §1

[3] = target: T3, GABPA (Homo sapiens, UniProt Q06546 1-454)
T3 sequence: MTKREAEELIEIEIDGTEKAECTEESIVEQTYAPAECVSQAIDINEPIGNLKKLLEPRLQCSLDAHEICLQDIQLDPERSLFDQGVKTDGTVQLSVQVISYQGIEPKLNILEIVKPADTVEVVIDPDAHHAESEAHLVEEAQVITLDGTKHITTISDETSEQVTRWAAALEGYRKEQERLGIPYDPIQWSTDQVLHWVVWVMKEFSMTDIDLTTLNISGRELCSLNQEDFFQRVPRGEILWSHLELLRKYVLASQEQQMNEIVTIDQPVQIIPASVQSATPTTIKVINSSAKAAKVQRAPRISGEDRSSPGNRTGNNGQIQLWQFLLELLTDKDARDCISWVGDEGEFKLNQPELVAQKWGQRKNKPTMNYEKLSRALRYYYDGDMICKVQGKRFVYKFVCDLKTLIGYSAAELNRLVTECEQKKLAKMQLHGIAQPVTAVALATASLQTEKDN
Summary of the method: as §1

[4] = target: T4, ERG (Homo sapiens, UniProt P11308 1-479)
T4 sequence: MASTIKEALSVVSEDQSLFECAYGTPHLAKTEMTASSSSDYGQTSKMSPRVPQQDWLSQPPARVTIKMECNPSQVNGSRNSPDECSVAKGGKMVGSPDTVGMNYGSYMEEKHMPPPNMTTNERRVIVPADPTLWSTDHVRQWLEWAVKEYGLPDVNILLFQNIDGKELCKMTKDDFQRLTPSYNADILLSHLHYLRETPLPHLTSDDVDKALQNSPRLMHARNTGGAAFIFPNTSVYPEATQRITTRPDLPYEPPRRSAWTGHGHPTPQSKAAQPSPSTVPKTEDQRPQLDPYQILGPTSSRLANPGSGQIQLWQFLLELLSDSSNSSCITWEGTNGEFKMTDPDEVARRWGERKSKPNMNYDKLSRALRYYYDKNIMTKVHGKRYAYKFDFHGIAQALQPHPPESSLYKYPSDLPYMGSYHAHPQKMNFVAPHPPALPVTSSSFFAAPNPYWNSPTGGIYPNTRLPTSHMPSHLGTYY
Summary of the method: as §1

[5] = target: ELF1 (Homo sapiens, UniProt P32519 1-619)
Summary of the method: as §1

[6] = target: T5, EHF (Homo sapiens, UniProt Q9NZC4 1-300)
T5 sequence: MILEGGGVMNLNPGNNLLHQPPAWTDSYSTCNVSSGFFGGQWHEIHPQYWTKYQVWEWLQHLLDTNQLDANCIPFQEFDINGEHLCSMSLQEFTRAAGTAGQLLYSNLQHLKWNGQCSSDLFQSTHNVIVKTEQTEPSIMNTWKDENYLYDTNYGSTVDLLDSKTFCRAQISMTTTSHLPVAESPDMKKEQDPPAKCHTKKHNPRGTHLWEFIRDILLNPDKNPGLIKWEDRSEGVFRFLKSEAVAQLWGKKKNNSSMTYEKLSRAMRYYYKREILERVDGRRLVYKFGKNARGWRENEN
Summary of the method: as §1

[7] = target: SPI1 (Homo sapiens, UniProt P17947 1-270)
Summary of the method: as §1

[8] = target: SPIB (Homo sapiens, UniProt Q01892 1-262)
Summary of the method: as §1

[9] = target: T6, ELK3 (Homo sapiens, UniProt P41970 1-407)
T6 sequence: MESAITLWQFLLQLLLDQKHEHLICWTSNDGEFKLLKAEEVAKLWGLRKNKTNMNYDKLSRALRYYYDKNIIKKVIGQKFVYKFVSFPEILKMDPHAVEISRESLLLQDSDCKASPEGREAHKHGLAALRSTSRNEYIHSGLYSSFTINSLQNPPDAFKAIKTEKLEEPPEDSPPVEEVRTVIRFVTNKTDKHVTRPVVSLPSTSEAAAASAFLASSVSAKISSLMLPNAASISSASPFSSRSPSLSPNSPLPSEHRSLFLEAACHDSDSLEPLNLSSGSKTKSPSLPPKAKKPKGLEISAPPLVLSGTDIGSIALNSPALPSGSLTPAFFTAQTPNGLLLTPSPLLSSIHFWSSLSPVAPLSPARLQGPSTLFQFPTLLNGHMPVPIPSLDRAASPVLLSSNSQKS
Summary of the method: as §1

Chain of ELF1 (P32519 whole entry): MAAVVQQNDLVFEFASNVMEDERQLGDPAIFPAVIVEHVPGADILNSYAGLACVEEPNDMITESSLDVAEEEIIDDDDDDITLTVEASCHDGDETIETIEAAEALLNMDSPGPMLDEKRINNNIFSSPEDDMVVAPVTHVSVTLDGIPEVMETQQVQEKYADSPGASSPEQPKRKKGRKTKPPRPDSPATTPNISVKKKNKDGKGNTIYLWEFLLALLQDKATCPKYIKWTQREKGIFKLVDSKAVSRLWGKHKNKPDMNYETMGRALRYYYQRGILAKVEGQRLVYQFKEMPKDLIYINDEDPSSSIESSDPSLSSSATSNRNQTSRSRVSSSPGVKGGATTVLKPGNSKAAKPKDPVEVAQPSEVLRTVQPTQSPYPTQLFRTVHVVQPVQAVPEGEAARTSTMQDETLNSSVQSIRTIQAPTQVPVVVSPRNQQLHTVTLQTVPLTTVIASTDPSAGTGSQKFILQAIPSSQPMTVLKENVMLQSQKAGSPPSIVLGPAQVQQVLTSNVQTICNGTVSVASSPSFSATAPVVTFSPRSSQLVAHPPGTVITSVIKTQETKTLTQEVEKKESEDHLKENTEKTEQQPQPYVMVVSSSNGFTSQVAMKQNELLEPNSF
Chain of SPIB (Q01892 whole entry): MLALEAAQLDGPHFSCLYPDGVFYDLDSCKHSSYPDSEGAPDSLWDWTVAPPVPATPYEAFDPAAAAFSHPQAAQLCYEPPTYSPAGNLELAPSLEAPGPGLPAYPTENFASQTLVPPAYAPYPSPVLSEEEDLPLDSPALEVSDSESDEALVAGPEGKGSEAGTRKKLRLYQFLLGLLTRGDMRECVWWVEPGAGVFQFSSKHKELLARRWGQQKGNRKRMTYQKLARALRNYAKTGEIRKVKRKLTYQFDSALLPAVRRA

Row | Sequence | binding signal [1] | binding signal [2] | binding signal [3] | binding signal [4] | binding signal [5] | binding signal [6] | binding signal [7] | binding signal [8] | binding signal [9]
1 | CTCGAG | 1.23 fold enrichment (6-mer frequency, TF over GST control) | 1.34 fold enrichment (6-mer frequency, TF over GST control) | 1.35 fold enrichment (6-mer frequency, TF over GST control) | 1.31 fold enrichment (6-mer frequency, TF over GST control) | 1.28 fold enrichment (6-mer frequency, TF over GST control) | 1.21 fold enrichment (6-mer frequency, TF over GST control) | 1.35 fold enrichment (6-mer frequency, TF over GST control) | 1.31 fold enrichment (6-mer frequency, TF over GST control) | 1.18 fold enrichment (6-mer frequency, TF over GST control)
2 | AAATCA | 1.12 fold enrichment (6-mer frequency, TF over GST control) | 1.19 fold enrichment (6-mer frequency, TF over GST control) | 1.19 fold enrichment (6-mer frequency, TF over GST control) | 1.18 fold enrichment (6-mer frequency, TF over GST control) | 1.21 fold enrichment (6-mer frequency, TF over GST control) | 1.25 fold enrichment (6-mer frequency, TF over GST control) | 1.26 fold enrichment (6-mer frequency, TF over GST control) | 1.2 fold enrichment (6-mer frequency, TF over GST control) | 1.18 fold enrichment (6-mer frequency, TF over GST control)
3 | CTAACT | 1.36 fold enrichment (6-mer frequency, TF over GST control) | 1.35 fold enrichment (6-mer frequency, TF over GST control) | 1.36 fold enrichment (6-mer frequency, TF over GST control) | 1.37 fold enrichment (6-mer frequency, TF over GST control) | 1.37 fold enrichment (6-mer frequency, TF over GST control) | 1.25 fold enrichment (6-mer frequency, TF over GST control) | 1.36 fold enrichment (6-mer frequency, TF over GST control) | 1.35 fold enrichment (6-mer frequency, TF over GST control) | 1.29 fold enrichment (6-mer frequency, TF over GST control)
4 | GATGTA | 1.29 fold enrichment (6-mer frequency, TF over GST control) | 1.46 fold enrichment (6-mer frequency, TF over GST control) | 1.21 fold enrichment (6-mer frequency, TF over GST control) | 1.27 fold enrichment (6-mer frequency, TF over GST control) | 1.26 fold enrichment (6-mer frequency, TF over GST control) | 1.38 fold enrichment (6-mer frequency, TF over GST control) | 1.3 fold enrichment (6-mer frequency, TF over GST control) | 1.31 fold enrichment (6-mer frequency, TF over GST control) | 1.35 fold enrichment (6-mer frequency, TF over GST control)
5 | TTTGTT | 1.26 fold enrichment (6-mer frequency, TF over GST control) | 1.29 fold enrichment (6-mer frequency, TF over GST control) | 1.31 fold enrichment (6-mer frequency, TF over GST control) | 1.28 fold enrichment (6-mer frequency, TF over GST control) | 1.29 fold enrichment (6-mer frequency, TF over GST control) | 1.35 fold enrichment (6-mer frequency, TF over GST control) | 1.22 fold enrichment (6-mer frequency, TF over GST control) | 1.17 fold enrichment (6-mer frequency, TF over GST control) | 1.3 fold enrichment (6-mer frequency, TF over GST control)
6 | CTCTTC | 1.62 fold enrichment (6-mer frequency, TF over GST control) | 1.64 fold enrichment (6-mer frequency, TF over GST control) | 1.66 fold enrichment (6-mer frequency, TF over GST control) | 1.71 fold enrichment (6-mer frequency, TF over GST control) | 1.66 fold enrichment (6-mer frequency, TF over GST control) | 1.69 fold enrichment (6-mer frequency, TF over GST control) | 1.6 fold enrichment (6-mer frequency, TF over GST control) | 1.84 fold enrichment (6-mer frequency, TF over GST control) | 1.66 fold enrichment (6-mer frequency, TF over GST control)
7 | ACTTTT | 1.43 fold enrichment (6-mer frequency, TF over GST control) | 1.32 fold enrichment (6-mer frequency, TF over GST control) | 1.34 fold enrichment (6-mer frequency, TF over GST control) | 1.21 fold enrichment (6-mer frequency, TF over GST control) | 1.21 fold enrichment (6-mer frequency, TF over GST control) | 1.21 fold enrichment (6-mer frequency, TF over GST control) | 1.26 fold enrichment (6-mer frequency, TF over GST control) | 1.34 fold enrichment (6-mer frequency, TF over GST control) | 1.14 fold enrichment (6-mer frequency, TF over GST control)
8 | CCTCAG | 1.17 fold enrichment (6-mer frequency, TF over GST control) | 1.23 fold enrichment (6-mer frequency, TF over GST control) | 1.35 fold enrichment (6-mer frequency, TF over GST control) | 1.21 fold enrichment (6-mer frequency, TF over GST control) | 1.27 fold enrichment (6-mer frequency, TF over GST control) | 1.17 fold enrichment (6-mer frequency, TF over GST control) | 1.17 fold enrichment (6-mer frequency, TF over GST control) | 1.35 fold enrichment (6-mer frequency, TF over GST control) | 1.24 fold enrichment (6-mer frequency, TF over GST control)
